# Article PMC7862700, “An all-to-all approach to the identification of sequence-specific readers for epigenetic DNA modifications on cytosine”
# Experiments:
# Experiment in all cases: DAPPL (digital affinity profiling via proximity ligation, sequencing); 10 mM Tris-HCl pH 7.5, 50 mM NaCl, 1 mM DTT, 4% glycerol, room temperature, 30 min; GST-TFs on glutathione beads, 16-mer random dsDNA library, 0.1% formaldehyde crosslink after washing; high values mean tight binding
# Conditions in all cases: protein: recombinant; tags: N-terminal GST; dsDNA, one strand shown
# FLI1 = target: T1, FLI1 (Homo sapiens, UniProt Q01543 1-452)
# T1 sequence: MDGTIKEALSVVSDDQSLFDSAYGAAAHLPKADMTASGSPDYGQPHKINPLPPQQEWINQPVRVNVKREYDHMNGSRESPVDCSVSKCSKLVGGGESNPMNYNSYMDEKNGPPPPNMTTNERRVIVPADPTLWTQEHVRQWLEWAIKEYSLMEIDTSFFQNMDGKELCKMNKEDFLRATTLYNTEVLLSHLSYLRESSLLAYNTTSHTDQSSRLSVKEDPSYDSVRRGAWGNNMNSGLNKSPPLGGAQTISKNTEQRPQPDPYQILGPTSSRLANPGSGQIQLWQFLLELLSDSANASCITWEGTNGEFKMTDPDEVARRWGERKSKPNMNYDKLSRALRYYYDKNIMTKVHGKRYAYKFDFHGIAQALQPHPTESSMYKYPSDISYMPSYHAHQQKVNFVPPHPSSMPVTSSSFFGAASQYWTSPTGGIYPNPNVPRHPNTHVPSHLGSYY
# How it was run: (§1)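 Beads coated with glutathione captured GST-fused human transcription factors that had been expressed in yeast, and the factors were then given DNA barcodes and pooled with a tag-only sample. The pools were incubated with 200 nmole of a random double-stranded 16-mer DNA library in Tris/NaCl/DTT/glycerol buffer for 30 min at room temperature, washed, crosslinked with 0.1% formaldehyde and proximity-ligated with BsaI/T4 ligase at 37 °C for 1 h. PCR amplification and Illumina NextSeq500 sequencing came last. Binding signal is each hexamer's read frequency for a factor divided by its frequency for the tag-only sample.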
# ELK1 = target: T2, ELK1 (Homo sapiens, UniProt P19419 1-428)
# T2 sequence: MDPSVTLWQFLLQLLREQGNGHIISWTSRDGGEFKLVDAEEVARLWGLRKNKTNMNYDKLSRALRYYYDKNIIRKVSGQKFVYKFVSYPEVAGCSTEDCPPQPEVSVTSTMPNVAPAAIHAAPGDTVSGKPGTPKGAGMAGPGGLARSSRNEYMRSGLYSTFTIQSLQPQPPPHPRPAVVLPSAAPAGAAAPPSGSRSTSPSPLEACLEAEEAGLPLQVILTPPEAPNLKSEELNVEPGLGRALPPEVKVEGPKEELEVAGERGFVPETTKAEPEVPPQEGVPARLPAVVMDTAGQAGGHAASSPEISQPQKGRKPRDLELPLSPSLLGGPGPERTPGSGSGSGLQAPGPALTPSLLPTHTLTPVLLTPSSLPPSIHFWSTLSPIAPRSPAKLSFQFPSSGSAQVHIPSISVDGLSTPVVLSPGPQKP
# How it was run: as §1
# GABPA = target: T3, GABPA (Homo sapiens, UniProt Q06546 1-454)
# T3 sequence: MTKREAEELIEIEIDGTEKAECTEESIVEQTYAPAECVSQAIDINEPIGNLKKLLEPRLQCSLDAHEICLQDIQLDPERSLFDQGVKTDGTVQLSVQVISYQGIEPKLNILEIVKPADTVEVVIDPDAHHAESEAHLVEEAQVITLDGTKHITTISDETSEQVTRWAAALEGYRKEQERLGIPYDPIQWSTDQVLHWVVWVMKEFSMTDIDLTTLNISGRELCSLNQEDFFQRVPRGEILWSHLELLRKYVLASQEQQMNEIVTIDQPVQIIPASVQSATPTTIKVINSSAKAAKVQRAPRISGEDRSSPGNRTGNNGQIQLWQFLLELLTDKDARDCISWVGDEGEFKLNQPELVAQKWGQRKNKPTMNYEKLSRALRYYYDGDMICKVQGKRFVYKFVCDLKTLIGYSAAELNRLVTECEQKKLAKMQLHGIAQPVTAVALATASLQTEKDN
# How it was run: as §1
# ERG = target: T4, ERG (Homo sapiens, UniProt P11308 1-479)
# T4 sequence: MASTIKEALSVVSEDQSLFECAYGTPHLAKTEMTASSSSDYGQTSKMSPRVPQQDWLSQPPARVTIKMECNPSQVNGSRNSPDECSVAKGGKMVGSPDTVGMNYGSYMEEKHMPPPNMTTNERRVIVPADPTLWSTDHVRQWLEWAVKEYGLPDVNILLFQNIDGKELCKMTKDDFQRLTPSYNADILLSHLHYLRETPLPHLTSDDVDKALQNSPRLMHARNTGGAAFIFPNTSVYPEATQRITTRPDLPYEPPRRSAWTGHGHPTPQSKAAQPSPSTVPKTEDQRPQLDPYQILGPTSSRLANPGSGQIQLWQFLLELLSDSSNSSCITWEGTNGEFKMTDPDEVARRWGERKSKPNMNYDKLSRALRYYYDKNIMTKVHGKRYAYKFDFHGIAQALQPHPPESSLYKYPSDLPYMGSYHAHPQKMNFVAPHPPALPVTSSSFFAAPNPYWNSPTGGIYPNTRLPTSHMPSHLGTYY
# How it was run: as §1
# ELF1 = ELF1 (Homo sapiens, UniProt P32519 1-619)
# How it was run: as §1
# EHF = target: T5, EHF (Homo sapiens, UniProt Q9NZC4 1-300)
# T5 sequence: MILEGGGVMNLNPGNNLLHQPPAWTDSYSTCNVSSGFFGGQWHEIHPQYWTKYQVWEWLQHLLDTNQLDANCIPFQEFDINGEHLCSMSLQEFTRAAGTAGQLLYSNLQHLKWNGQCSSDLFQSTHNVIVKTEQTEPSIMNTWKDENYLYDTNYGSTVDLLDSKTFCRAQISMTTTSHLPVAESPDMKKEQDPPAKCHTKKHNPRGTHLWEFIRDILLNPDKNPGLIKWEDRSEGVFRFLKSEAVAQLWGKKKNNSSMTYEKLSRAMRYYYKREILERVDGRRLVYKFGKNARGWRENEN
# How it was run: as §1
# SPI1 = SPI1 (Homo sapiens, UniProt P17947 1-270)
# How it was run: as §1
# SPIB = SPIB (Homo sapiens, UniProt Q01892 1-262)
# How it was run: as §1
# ELK3 = target: T6, ELK3 (Homo sapiens, UniProt P41970 1-407)
# T6 sequence: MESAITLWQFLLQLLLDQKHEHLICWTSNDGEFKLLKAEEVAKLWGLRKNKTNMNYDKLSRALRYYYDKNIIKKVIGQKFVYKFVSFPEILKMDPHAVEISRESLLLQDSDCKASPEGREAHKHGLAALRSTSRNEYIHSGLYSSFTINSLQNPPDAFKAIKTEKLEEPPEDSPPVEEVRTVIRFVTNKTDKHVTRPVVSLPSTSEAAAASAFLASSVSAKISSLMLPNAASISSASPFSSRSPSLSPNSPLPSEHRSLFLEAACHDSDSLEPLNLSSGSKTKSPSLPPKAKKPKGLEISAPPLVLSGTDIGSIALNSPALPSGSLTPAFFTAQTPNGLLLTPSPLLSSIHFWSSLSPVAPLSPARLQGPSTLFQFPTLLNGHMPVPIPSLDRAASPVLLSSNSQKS
# How it was run: as §1
# SPIB, sequence (Q01892 whole entry): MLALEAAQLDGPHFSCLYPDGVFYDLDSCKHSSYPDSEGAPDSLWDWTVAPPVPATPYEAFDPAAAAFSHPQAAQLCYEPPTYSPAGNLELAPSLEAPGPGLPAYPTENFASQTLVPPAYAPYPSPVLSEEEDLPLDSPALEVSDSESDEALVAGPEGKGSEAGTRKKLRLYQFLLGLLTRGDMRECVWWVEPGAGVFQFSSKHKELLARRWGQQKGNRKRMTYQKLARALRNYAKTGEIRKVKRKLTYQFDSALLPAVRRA
# ELF1, sequence (P32519 whole entry): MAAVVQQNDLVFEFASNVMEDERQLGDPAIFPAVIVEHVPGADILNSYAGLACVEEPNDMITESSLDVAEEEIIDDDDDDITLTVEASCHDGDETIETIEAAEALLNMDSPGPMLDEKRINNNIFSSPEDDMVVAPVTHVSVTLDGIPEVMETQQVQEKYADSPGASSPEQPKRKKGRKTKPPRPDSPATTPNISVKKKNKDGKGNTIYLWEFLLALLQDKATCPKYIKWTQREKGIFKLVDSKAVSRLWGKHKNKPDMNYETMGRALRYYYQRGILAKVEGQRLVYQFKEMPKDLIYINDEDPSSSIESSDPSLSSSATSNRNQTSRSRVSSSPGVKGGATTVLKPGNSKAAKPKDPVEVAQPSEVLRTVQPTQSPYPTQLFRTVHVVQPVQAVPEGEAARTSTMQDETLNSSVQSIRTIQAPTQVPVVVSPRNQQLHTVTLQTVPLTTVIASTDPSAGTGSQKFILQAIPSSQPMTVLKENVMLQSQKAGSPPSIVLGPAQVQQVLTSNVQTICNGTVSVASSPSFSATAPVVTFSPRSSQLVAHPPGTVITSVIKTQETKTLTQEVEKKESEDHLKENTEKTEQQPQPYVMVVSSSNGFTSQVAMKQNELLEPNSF
Sequence,binding signal (FLI1),binding signal (ELK1),binding signal (GABPA),binding signal (ERG),binding signal (ELF1),binding signal (EHF),binding signal (SPI1),binding signal (SPIB),binding signal (ELK3)
CTAACG,"1.22 fold enrichment (6-mer frequency, TF over GST control)","1.23 fold enrichment (6-mer frequency, TF over GST control)","1.09 fold enrichment (6-mer frequency, TF over GST control)","1.21 fold enrichment (6-mer frequency, TF over GST control)","1.13 fold enrichment (6-mer frequency, TF over GST control)","1.13 fold enrichment (6-mer frequency, TF over GST control)","1.26 fold enrichment (6-mer frequency, TF over GST control)","1.11 fold enrichment (6-mer frequency, TF over GST control)","1.19 fold enrichment (6-mer frequency, TF over GST control)"
ATACTT,"1.57 fold enrichment (6-mer frequency, TF over GST control)","1.6 fold enrichment (6-mer frequency, TF over GST control)","1.54 fold enrichment (6-mer frequency, TF over GST control)","1.68 fold enrichment (6-mer frequency, TF over GST control)","1.61 fold enrichment (6-mer frequency, TF over GST control)","1.71 fold enrichment (6-mer frequency, TF over GST control)","1.67 fold enrichment (6-mer frequency, TF over GST control)","1.48 fold enrichment (6-mer frequency, TF over GST control)","1.7 fold enrichment (6-mer frequency, TF over GST control)"
CTGCGT,"1.12 fold enrichment (6-mer frequency, TF over GST control)","1.15 fold enrichment (6-mer frequency, TF over GST control)","1.16 fold enrichment (6-mer frequency, TF over GST control)","1.13 fold enrichment (6-mer frequency, TF over GST control)","1.17 fold enrichment (6-mer frequency, TF over GST control)","1.18 fold enrichment (6-mer frequency, TF over GST control)","1.16 fold enrichment (6-mer frequency, TF over GST control)","1.12 fold enrichment (6-mer frequency, TF over GST control)","1.24 fold enrichment (6-mer frequency, TF over GST control)"
TGTTTA,"1.2 fold enrichment (6-mer frequency, TF over GST control)","1.09 fold enrichment (6-mer frequency, TF over GST control)","1.18 fold enrichment (6-mer frequency, TF over GST control)","1.17 fold enrichment (6-mer frequency, TF over GST control)","1.13 fold enrichment (6-mer frequency, TF over GST control)","1.19 fold enrichment (6-mer frequency, TF over GST control)","1.12 fold enrichment (6-mer frequency, TF over GST control)","1.21 fold enrichment (6-mer frequency, TF over GST control)","1.2 fold enrichment (6-mer frequency, TF over GST control)"
ACCCGG,"1.62 fold enrichment (6-mer frequency, TF over GST control)","1.67 fold enrichment (6-mer frequency, TF over GST control)","1.62 fold enrichment (6-mer frequency, TF over GST control)","1.84 fold enrichment (6-mer frequency, TF over GST control)","1.75 fold enrichment (6-mer frequency, TF over GST control)","1.96 fold enrichment (6-mer frequency, TF over GST control)","1.54 fold enrichment (6-mer frequency, TF over GST control)","1.77 fold enrichment (6-mer frequency, TF over GST control)","1.71 fold enrichment (6-mer frequency, TF over GST control)"
ACACTC,"1.04 fold enrichment (6-mer frequency, TF over GST control)","1.1 fold enrichment (6-mer frequency, TF over GST control)","1.15 fold enrichment (6-mer frequency, TF over GST control)","1.08 fold enrichment (6-mer frequency, TF over GST control)","1.12 fold enrichment (6-mer frequency, TF over GST control)","1.14 fold enrichment (6-mer frequency, TF over GST control)","1.09 fold enrichment (6-mer frequency, TF over GST control)","1.15 fold enrichment (6-mer frequency, TF over GST control)","1.19 fold enrichment (6-mer frequency, TF over GST control)"
AGGAAA,"1.32 fold enrichment (6-mer frequency, TF over GST control)","1.28 fold enrichment (6-mer frequency, TF over GST control)","1.31 fold enrichment (6-mer frequency, TF over GST control)","1.62 fold enrichment (6-mer frequency, TF over GST control)","1.27 fold enrichment (6-mer frequency, TF over GST control)","1.63 fold enrichment (6-mer frequency, TF over GST control)","1.43 fold enrichment (6-mer frequency, TF over GST control)","1.49 fold enrichment (6-mer frequency, TF over GST control)","1.34 fold enrichment (6-mer frequency, TF over GST control)"
